Tau ThT inhib = qHTS for Inhibitors of Tau Fibril Formation, Thioflavin T Binding. recombinant tau K18 P301L, heparin-induced fibrillization, ThT fluorescence. Potency, µM (top dose mostly 57.4 µM), hits mostly inhibitors. 270,000 tested, 2.1% active. AID 1460, 2008; note: nearly all actives have a fitted effect of over 55% in size
Target sequence (P10636 561-689 P618L limits assumed): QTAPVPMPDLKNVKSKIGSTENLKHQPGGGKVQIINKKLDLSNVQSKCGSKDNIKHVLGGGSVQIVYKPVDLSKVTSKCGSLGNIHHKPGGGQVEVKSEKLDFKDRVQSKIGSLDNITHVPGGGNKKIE
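In this qHTS, human K18 P301L tau is incubated with compound and heparin for 6 hr at 37 C, and Thioflavin T fluorescence then reports fibril load.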
Tau fibril FP = qHTS for Inhibitors of Tau Fibril Formation, Fluorescence Polarization; Potency, µM (highest dose often 57.7 µM), actives largely listed as inhibitors; K18 P301L tau heparin fibrillization, Alexa594 FP, 6 h; Microtubule-associated protein tau (Homo sapiens), P10636; 280,000 tested, 0.39% active; note: nearly all actives have a fitted effect of over 55% in size
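Compound effects on tau fibrillization are measured by Alexa 594 fluorescence polarization (ex 555, em 632 nm). K18 P301L tau is used at 15 uM with 0.24 uM labeled tracer, and 20 uM heparin induces aggregation over 6 hr at 37 C.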
Sfp inh = qHTS Assay for Inhibitors of Bacillus subtilis Sfp phosphopantetheinyl transferase (PPTase). 4'-phosphopantetheinyl transferase ffp (Bacillus subtilis), Q9F4F7. Biochemical Sfp PPTase activity, qHTS. Potency, µM, usual class: inhibitors. 310,000 tested, 3.5% active;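 note: the enzyme is Sfp with the accession as filed and its product quenches rhodamine fluorescence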
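Compounds were incubated with enzyme (final 15 nM) for 15 min at room temperature before substrate addition started the reaction. Fluorescence at 525 nm excitation, 598 nm emission was recorded immediately and after 30 minutes.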
JMJD2E inh = qHTS Assay for Inhibitors of Human Jumonji Domain Containing 2E (JMJD2E). JMJD2E catalytic domain, FDH-coupled NADH fluorescence (FDH is formaldehyde dehydrogenase). Potency, µM (doses to about 57.1 µM), hits mostly inhibitors. Lysine-specific demethylase 4E (Homo sapiens), B2RXH2. 230,000 tested, 1.6% active; active = well fitted inhibition curve with a large enough effect, not every such curve was filed as active; inconclusive = small, poorly fitted or top-dose-only effect, or another doubt; inactive = no such curve, though single readings can be large or run the other way; note: nearly all actives have a fitted effect of over 50% in size
Target sequence (B2RXH2 1-337 limits assumed): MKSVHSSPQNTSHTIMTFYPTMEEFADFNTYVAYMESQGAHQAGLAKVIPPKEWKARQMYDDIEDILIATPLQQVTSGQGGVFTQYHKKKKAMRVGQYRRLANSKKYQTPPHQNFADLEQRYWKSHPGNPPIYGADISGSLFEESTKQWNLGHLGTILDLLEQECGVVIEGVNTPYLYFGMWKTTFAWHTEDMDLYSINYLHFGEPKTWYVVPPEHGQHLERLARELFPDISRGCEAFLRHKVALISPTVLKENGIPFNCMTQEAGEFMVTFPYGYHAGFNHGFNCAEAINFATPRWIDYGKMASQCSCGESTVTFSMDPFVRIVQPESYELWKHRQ
Coupling enz = qHTS Assay for Inhibitors of Fructose-1,6-bisphosphate Aldolase from Giardia Lamblia: Coupling assay counterscreen | coupling enzyme system counterscreen, AmpLite Red fluorescence | activity change, negative = inhibition, % at 58.2 µM, hits read low | 290,000 tested, 0.67% active | AID 2472, 2010; in the data active = activity change below about -30%
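Coupling enzymes only (glyceraldehyde-3-phosphate) + compound, at 57.5 uM final, 10 min RT; add substrate/coupling/AmpLite Red mix, 20 min RT; fluorescence ex 525/em 598 nm. Actives flag coupling-system interference.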
Tau fluor counter = Counterscreen qHTS for Inhibitors of Tau Fibril Formation, Fluorescence Polarization; tau K18 P301L (four-repeat tau fragment) Alexa594 fluorescence, heparin fibrillization; Potency, µM (titrated, usually from 57.7 µM); 280,000 tested, 0.93% active; AID 1463, 2008; note: nearly all actives have a fitted effect of over 55% in size
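Human K18 P301L tau (15 uM unlabeled plus 0.24 uM Alexa 594-labeled, final) in 100 mM sodium acetate pH 7 was mixed with compound and 20 uM heparin and incubated 6 hr at 37 C.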
Hits are given with their value; i = inactive; ? = inconclusive; nt = no result given; ! = not active in a repeat; [ ] = remark or other dose. The list is not random: actives were taken first. Their share in the collection is about 5.3%. Unless noted, calls come from the whole dose curve; as a rule, active = well fitted curve in the direction sought with a large enough effect; inconclusive = small, poorly fitted or top-dose-only effect, or another doubt; inactive = no such curve, though single readings can be large; an effect the other way counts as inactive or inconclusive.

SMILES	Tau ThT inhib	Tau fibril FP	Sfp inh	JMJD2E inh	Coupling enz	Tau fluor counter
Cc1cccc(Cn2cccc2CNS(=O)(=O)c2ccc(C)c(C)c2)c1	i	i	nt	nt	nt	i
COc1ccc(C(=O)CN2CCN(c3ccc(Cl)cc3)CC2)cc1OC	nt	nt	79µM	nt	i	nt
Cn1cc(/C=C2\SC(=O)NC2=S)c2ccccc21	2µM	?	31.6µM	i	i	?
COc1ccc2c(c1)c1c(c(=O)n(Cc3ccccc3)c(=O)n1Cc1cccc(Cl)c1)n2C	i	i	nt	nt	nt	i
COC(=O)C1=C(C(=O)OC)SC2(S1)C(C(=O)OC)=C(C(=O)OC)SC1=C2c2cccc(C)c2NC1(C)C	14µM	?	i	i	i	?
C[C@H]1Cc2c(-c3ccccc3)nc3c(c2CO1)CN(C(=O)c1cc(I)ccc1F)CC3	i[11.5 µM]	i[11.6 µM]	i	i[11.4 µM]	i	i[11.6 µM]
Cc1ccc(S(=O)(=O)/N=C2\C=C(Nc3cccc(C(=O)O)c3)C(=O)c3ccccc32)c(C)c1	nt	nt	i	nt	-42.6	nt
O=C(CCc1nc2ccccc2[nH]1)N1CCc2ccccc2C1	i	i	i	i	-34	i
Cc1nc2c(-c3ccccc3)c(C)[nH]n2c(=O)c1Cc1ccc(Br)cc1	i	i	nt	nt	nt	i
Cc1onc(-c2ccccc2)c1C(=O)NC(=S)NNC(=O)c1ccccc1O	i	?	i	18µM	i	i
COc1ccc(NC(=O)Nc2ccc3c(c2)N(C)C(=O)CS3)cc1OC	i	i	?	i	i	i
COc1ccc(-c2cn3c(C)c(C(=O)Nc4cc(NC(C)=O)ccc4OC)sc3n2)cc1	?	i	79µM	i	i	i
O=C1C2=C(C(=O)c3ccccc31)C1O[C@](CCCCN3C(=O)c4ccccc4C3=O)(Cc3ccccc31)O2	nt	nt	i	nt	i	nt
C=CCN1C=C2C(=O)C(C)(OC(=O)C3CCCC3)C(=O)C=C2C=C1c1ccsc1 (centres undefined)	?	i[11.6 µM]	i	?	i	i[11.6 µM]
CCOC(=O)N1CCC(N2Cc3cccc(C(=O)Nc4ccc(OC)c(OC)c4)c3C2=O)CC1	?	i	i	i	i	i
CCOc1ccccc1CNC(=O)c1sc2ncccc2c1-n1cccc1	i	i	nt	nt	nt	i
Cc1ccc(-c2nc3s/c(=C\c4ccco4)c(=O)n3n2)cc1	?	i	i	i	i	i
C=C(C)C(=O)/C=C/CCC/C=C/C(=O)OCC	i	i	i	i	i	i
COc1ccc(NS(=O)(=O)c2ccc(N3CCCC3)c(NC(=S)Nc3cccc(C)c3C)c2)cc1	i	i	13µM	i	i	i
CC1(C)CC(=O)C2=C(C1)OC(N)=C(C#N)C2c1ccc[nH]1 (centres undefined)	i	i	50µM	i	i	i
COC(=O)C1=C(C(=O)OC)C(c2ccc(OC)c(OC)c2)c2sc(=O)[nH]c2S1 (centres undefined)	?	i	20µM	?	i	i
COc1ccc(NS(=O)(=O)c2cccc(C(=O)N/N=C/c3cn(-c4ccccc4)nc3-c3ccc(OC)cc3)c2)cc1	?	32µM	i	?	i	?
Cc1ccc(Nc2nc(CSc3nnnn3C)cs2)cc1	?	i	i	i	i	?
CC#CCN1c2ccccc2[C@]23C[C@@H](C(=O)OC)N(S(=O)(=O)CCCC)C2=NC(C(=O)OC)=C(C(=O)OC)[C@H]13	?	i[11.6 µM]	i	i[11.4 µM]	i	i[11.6 µM]
CC1(O)C(=O)C=C2C=C(CCCCOCc3ccccc3)OC=C2C1=O (centres undefined)	?	i[11.6 µM]	i	nt	i	i[11.6 µM]
SMILES	Tau ThT inhib	Tau fibril FP	Sfp inh	JMJD2E inh	Coupling enz	Tau fluor counter
O=[N+]([O-])c1ccc(O)c(C=Nc2ccc3nc(-c4ccccc4)[nH]c3c2)c1	?	i	i	?	i	i
Cc1ccc(S(=O)(=O)c2cc3c(=O)n4ccccc4nc3n(Cc3ccco3)c2=N)cc1C	?	i	79µM	?	i	i
O=C(Nc1ccc(F)cc1)Nc1ccc(N2CCCC2)c(S(=O)(=O)Nc2ccccc2Cl)c1	i	?	i	22µM	i	2.8µM[quencher]
Cc1ccc(Nc2c([N+](=O)[O-])ccc3c2=NC2(CCCCC2)N=3)cc1	15.8µM	i	i	i	i	?
O=C(CCc1ccccc1)NCc1ccncc1	nt	nt	i	nt	i	nt
CCOC(=O)COc1ccc2nsnc2c1Cl	i	i	i	?	i	i
O=C(O)Cn1c2ccccc2c2ccccc21	i	i	i	?	i	i
CCOC(=O)c1sc(=S)n(C)c1NC(=O)c1ccccc1C	?	i	22µM	i	i	i
CCC1CN(C(=O)N2CCC(C(=O)NCc3ccco3)CC2)c2ccccc2O1 (centres undefined)	i	?	i	nt	nt	3.55µM[quencher]
Cc1cccc2cc3c(N)c(C(=O)N4CCc5ccccc54)sc3nc12	4.5µM	?	i	i	i	?
COc1ccc(OC)c(C(c2nnnn2Cc2ccco2)N2CCN(C)CC2)c1 (centres undefined)	i	i	i	i	i	i
Clc1ccc(OCc2nnc(SCCN3CCCCC3)n2Cc2ccco2)cc1	i	i	25.1µM	i	i	i
COC(=O)CCCC1=CC2=C(c3ccccc3)C(=O)C(C)(OC(=O)C3CCCC3)C(=O)C2=CN1Cc1ccco1 (centres undefined)	?	i[11.6 µM]	56µM!	18µM	i	i[11.6 µM]
Cn1c(C(=O)N2CCN(c3ncccn3)CC2)cc2c(=O)n(C)c3ccccc3c21	i	i	40µM	i	-45	i
O=C(Nc1ccc2c(c1)OCCO2)c1cc2sccc2n1Cc1ccc(F)cc1	i	i	i	?	i	?
CCCCNc1nc(C)nc2c1nc(-c1ccccc1)n2CCN1CCCCC1	i	i	i	?	i	i
O=[N+]([O-])c1cc(/C=N/n2cnnc2)ccc1N1CCCC1	7.94µM	i	i	i	i	i
Cc1ccc(CNC(C)c2ccccc2)s1 (centres undefined)	i	i	nt	nt	nt	i
CC(=O)Nc1ccc(-c2csc(N/N=C\c3ccncc3)n2)cc1	nt	i	20µM	i	i	?
NCCCS(=O)(=O)O	i	i	i	i	i	i
COc1ccc(C)cc1NC(=O)CN1CCN(c2ccccc2F)CC1	i	i	i	i	i	i
CC(=O)Nc1ccc(/C=N/NC(=O)c2cc(-c3ccco3)nc3ccccc23)cc1	i	i	i	?	i	i
O=c1oc2ccccc2c2c1C1O[C@](c3ccsc3)(Cc3ccccc31)O2	nt	nt	i	nt	i	nt
Cc1ccc(-c2csc(NC(=O)c3ccc(Br)cc3)c2C(=O)O)cc1	nt	nt	i	nt	-30	nt
CC1=C(n2nnc3ccccc32)C(c2ccccc2)C(C#N)=C(N)O1 (centres undefined)	?	i	i	?	-42	i
CCN(CC)c1ccc(N=Cc2c(C)[nH]c3ccccc23)cc1	8.91µM	?	50.1µM	0.794µM	i	?
COc1ccc(Cl)cc1NC(=O)c1c(NCc2ccc(C)o2)sc2c1CCC(C)C2 (centres undefined)	i	i	nt	nt	nt	i

Assay outcomes (PubChem)
